Experiments:
[1] = system: Caenorhabditis elegans dauer (daf-2(e1370)); experiment: proportion of mobile C. elegans dauer larvae relative to DMSO control (fraction of DMSO control); higher = more viable, less nematicidal, active = 0.63 or less; extreme values may be limits of the assay; conditions: 60 µM; 5 days; temperature: 20 °C
In short: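 Compound was added by pinning to 60 µM final, giving 0.6% v/v DMSO, in 96-well plates containing about 20 C. elegans dauers per well in liquid NGM. These dauers came from synchronized larvae held on MYOB plates with E. coli OP50 for 48 h at 25 °C. Plates were sealed and shaken at 200 rpm at 20 °C for 5 days. Under a dissection microscope, the proportion of mobile worms was scored relative to DMSO wells, and two biological replicates were averaged.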

[2] = system: Ditylenchus dipsaci; experiment: proportion of mobile D. dipsaci (mixed stage) relative to DMSO control (fraction of DMSO control); higher = more viable, less nematicidal, active = 0.86 or less; extreme values may be limits of the assay; conditions: 60 µM; 5 days; temperature: 20 °C
In short: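 Mobility, expressed relative to DMSO controls, is the mean of two biological replicates. The test organisms were D. dipsaci grown on pea plants in Gamborg B-5 agar and extracted into water by filter funnel, with about 20 added per well of a 96-well plate in distilled water. Compound was pinned to 60 µM final (0.6% v/v DMSO), plates were sealed and shaken at 200 rpm for 5 days at 20 °C, and mobile worms were scored under a microscope once 2 µL 1 M NaOH had been added.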

Row | Compound | proportion of mobile C. elegans dauer larvae [1] | proportion of mobile D. dipsaci [2]
1 | Cc1cc(OCc2nc(-c3ccncc3)no2)cc(C)c1Cl | 1 (inactive) | 1 (inactive)
2 | CCNC(=O)c1ccccc1-c1nc(-c2ccc(F)cc2)no1 | 1 (inactive) | 1 (inactive)
3 | Fc1ccccc1-c1nc(-c2ccc(Cl)cc2)no1 | 1 (inactive) | 1 (inactive)
4 | COc1ccc(-c2nnc(SCC(=O)c3ccc(C)o3)o2)cc1 | 1 (inactive) | 1 (inactive)
5 | CCn1c(SCc2ccc(OC)cc2)nnc1-c1ccco1 | 1 (inactive) | 1 (inactive)
6 | c1cncc(-c2noc(-c3cccc4ccccc34)n2)c1 | 1 (inactive) | 1 (inactive)
7 | CCOc1ccccc1-c1nnc(SCC(=O)Nc2nc(C)cs2)o1 | 1 (inactive) | 1 (inactive)
8 | CC(C)(C)c1ccc(-c2nc(-c3ccncc3)no2)cc1 | 1 (inactive) | 1 (inactive)
9 | Cc1ccc(-c2nnc(SCc3ccccc3C)o2)cc1 | 1 (inactive) | 1 (inactive)
10 | Cc1ccc(NC(=O)CSc2nnc(-c3ccc(C(C)(C)C)cc3)o2)c(C)c1 | 1 (inactive) | 1 (inactive)
11 | N#Cc1ccc(CSc2nnc(-c3ccncc3)o2)cc1 | 1 (inactive) | 1 (inactive)
12 | O=C(CSc1nnc(-c2ccco2)o1)Nc1ccc(Br)cc1 | 1 (inactive) | 1 (inactive)
13 | CCc1ccc(OCc2nc(-c3ccc(C)cc3)no2)cc1 | 1 (inactive) | 1 (inactive)
14 | COc1ccccc1NC(=O)CSc1nnc(-c2cccc3ccccc23)o1 | 1 (inactive) | 1 (inactive)
15 | COc1ccc(-c2noc(-c3ccc(C)cc3Cl)n2)cc1 | 1 (inactive) | 1 (inactive)
16 | CC(C)CCC(=O)Nc1ccccc1-c1nc(-c2ccccn2)no1 | 1 (inactive) | 1 (inactive)
